The values that follow come from PubChem BioAssay (NCI).

The structures appear in SMILES notation. This is part of a sample that, as a whole, favours compounds with a hit. Of some 83,000 tested, about 20% had one in any assay.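 Compound tested at a single concentration for 48 hours in 96-well plates; a percent growth value below 10 was scored as active.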 A number with no mark means an inactive call. Active and inactive are the calls of the source.

The test system of the assay is HL-60(TB) leukemia. As to the kind of experiment: NCI-60 one-dose screen, 48 h (100 = growth as untreated, 0 = no growth, -100 = all killed). The following applies: 10 µM unless noted.
For `CC([C@H]1CCC2C3CCC4C[C@@H](N)CC[C@]4(C)C3CC[C@@]21C)N(C)C` (stereo not given in full), the growth is 30.6%.
For `COC(=O)/C=C1/SC(N2N=C(c3cccs3)CC2c2ccc(F)cc2)=NC1=O` (stereo not given) the value was -7.95% (active); for `CC1(C)CC[C@]2(C(=O)O)CC[C@]3(C)[C@H](CC[C@@H]4[C@@]5(C)CCC(=O)C(C)(C)[C@@H]5CC[C@]43C)[C@H]2[C@H]1OC(=O)C(F)(F)F`, -23.4% [100 µM] (active).
The value for `O=S(=O)(N=C1C(Cl)=C(Cl)C(=NS(=O)(=O)c2ccccc2)C(Cl)=C1Cl)c1ccccc1` was 48.5%; that for `Nc1cc(N)c2nc(NCCc3ccc(Cl)c(Cl)c3)cnc2c1` was -74.3% (active).
The value for `CC(C)c1ccc(/C=N/Nc2nc3ccccc3s2)cc1` was 98%; that for `CCOC(=O)CSc1c([N+](=O)[O-])ncn1C` was 91.4%.
In the case of `Cc1cc(NCCCNc2ccnc3cc(Cl)ccc23)nc(N2CCN(C)CC2)n1`, the growth is 15.7%.
For `O=C1Nc2ccccc2/C1=C/C(=N/c1nnc(-c2ccccc2)s1)c1ccccc1` the value was -32.9% (active); for `COc1cc2c(Nc3ccc(NC(=O)Nc4ccc(Cl)c(C(F)(F)F)c4)c(Cl)c3)ncnc2cc1OCCCN1CCN(C)CC1`, -56.4% (active); for `CCN(CCNc1ccc(C)c2sc3cc(Cl)ccc3c(=O)c12)CC(C)O` (stereo not given), 9.78% (active).
As for `CC(=O)OCC1O[C@@H](OC(C)=O)[C@@H](NC(=O)NS(=O)(=O)c2ccccc2)C(OC(C)=O)[C@@H]1OC(C)=O` (stereo not given in full), the growth is 95.7%.
For `Cn1cc(C(=O)NCCC(=N)N)cc1NC(=O)CN=C(N)N` the value was 102%; for `CC(=O)CC/C=C(\C)[C@H](O)[C@H](C)C(=O)O[C@H]1C[C@H](C)C=C2C=C[C@@]3(C)O[C@@H](O)CC(=O)[C@]3(C)[C@H]21`, -21.3% (active).
The value for `O=C(CCCCNC(=O)c1nc(-c2ccccc2)n(-c2ccccc2)n1)NO` was 97%; that for `CN(C)CCCCNc1ccc(NCCCCN(C)C)c2c1C(=O)c1c(O)ccc(O)c1C2=O` was 24.6%.
As for `COc1ccc(OC)c(/C=C2\COc3ccc(O)c(O)c3C2=O)c1`, the growth is -11% (active).
Consider `COc1cc(-c2nn(-c3ccc(Br)cc3)cc2CO)ccc1O`, for which the growth is 74.8%.
For `CCOc1ccc(/C=C/C(=O)c2cccc(OCCCOc3cccc(C(=O)/C=C/c4ccc(OCC)cc4)c3)c2)cc1` the value was 56%.
For `C=C1C(=O)O[C@H]2[C@H]1CC/C(COC(=O)NCc1[nH]nc3ccccc13)=C\CC[C@@]1(C)O[C@@H]21` the value was -51% (active); for `CCCCCCCC/C=C\CCCCCCCCOc1ccc(CC(=O)NCC[N+]2(C)CCOCC2)cc1`, -14% (active).
For `O=c1c2c3c(sc2n2c(-c4cc(-c5ccccc5)nn4-c4ccccc4)nnc2n1Cc1ccccc1)CCCC3` the value was 50.7%; for `Clc1ccc(-c2nnc(-c3cccc4ccccc34)o2)cc1`, 112%; for `O=C(CN1C(=O)/C(=C\c2ccc(Cl)cc2)SC1=S)Nc1ncc(Cc2ccc(Cl)cc2)s1`, 102%.
Take `Cn1nc(C(C)(C)C)cc1NC(=O)Cc1ccc(/C=C2\C(=O)Nc3ccccc32)cc1`: the growth was 48.2%.
